The full data set covers some 7,900 targets. This sample favours those with a hit. About 0.6% of all pairs of compound and target were hits. Values without a mark were called inactive.

UniProt Q9H1E3, sequence (Q9H1E3 whole entry, looked up): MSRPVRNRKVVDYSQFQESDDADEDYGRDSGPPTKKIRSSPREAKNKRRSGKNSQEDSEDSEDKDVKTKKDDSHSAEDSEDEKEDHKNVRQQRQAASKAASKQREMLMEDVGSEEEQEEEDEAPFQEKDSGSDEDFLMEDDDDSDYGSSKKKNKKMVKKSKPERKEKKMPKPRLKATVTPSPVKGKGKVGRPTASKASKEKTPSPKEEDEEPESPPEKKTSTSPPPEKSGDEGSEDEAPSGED
UniProt Q9UI09, sequence (Q9UI09 whole entry, looked up): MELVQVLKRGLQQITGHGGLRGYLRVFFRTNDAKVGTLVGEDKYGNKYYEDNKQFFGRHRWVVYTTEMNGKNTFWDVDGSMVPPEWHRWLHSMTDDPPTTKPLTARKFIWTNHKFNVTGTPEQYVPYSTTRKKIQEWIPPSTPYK
UniProt Q96T76, sequence (Q96T76 whole entry, looked up): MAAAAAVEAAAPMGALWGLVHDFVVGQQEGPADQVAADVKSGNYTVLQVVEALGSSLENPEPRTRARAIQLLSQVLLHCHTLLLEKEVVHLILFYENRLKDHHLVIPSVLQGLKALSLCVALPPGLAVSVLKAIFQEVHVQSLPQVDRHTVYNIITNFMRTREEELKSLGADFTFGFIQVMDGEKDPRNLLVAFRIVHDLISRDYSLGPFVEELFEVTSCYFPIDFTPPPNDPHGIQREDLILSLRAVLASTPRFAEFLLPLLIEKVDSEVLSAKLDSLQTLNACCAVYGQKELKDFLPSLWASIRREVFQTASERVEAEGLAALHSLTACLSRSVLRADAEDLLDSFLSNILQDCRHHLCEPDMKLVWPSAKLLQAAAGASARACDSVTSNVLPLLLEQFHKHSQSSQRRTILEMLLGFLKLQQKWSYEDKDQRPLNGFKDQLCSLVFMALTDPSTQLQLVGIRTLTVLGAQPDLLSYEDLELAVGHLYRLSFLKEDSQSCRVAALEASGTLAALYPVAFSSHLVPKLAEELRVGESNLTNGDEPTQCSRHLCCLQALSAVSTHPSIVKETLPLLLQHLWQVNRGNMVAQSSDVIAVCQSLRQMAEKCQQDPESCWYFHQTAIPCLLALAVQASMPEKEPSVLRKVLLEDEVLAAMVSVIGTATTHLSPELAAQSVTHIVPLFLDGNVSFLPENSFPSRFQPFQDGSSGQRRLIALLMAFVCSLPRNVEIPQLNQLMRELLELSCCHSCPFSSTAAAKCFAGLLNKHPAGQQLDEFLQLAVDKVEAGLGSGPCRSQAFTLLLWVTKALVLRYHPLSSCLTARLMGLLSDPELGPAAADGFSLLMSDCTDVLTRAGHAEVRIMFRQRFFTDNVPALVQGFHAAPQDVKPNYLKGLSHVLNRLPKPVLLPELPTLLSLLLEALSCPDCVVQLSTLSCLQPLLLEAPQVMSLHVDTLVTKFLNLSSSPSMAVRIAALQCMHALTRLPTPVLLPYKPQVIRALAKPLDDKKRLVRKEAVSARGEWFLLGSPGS
UniProt Q15003, sequence (Q15003 whole entry, looked up): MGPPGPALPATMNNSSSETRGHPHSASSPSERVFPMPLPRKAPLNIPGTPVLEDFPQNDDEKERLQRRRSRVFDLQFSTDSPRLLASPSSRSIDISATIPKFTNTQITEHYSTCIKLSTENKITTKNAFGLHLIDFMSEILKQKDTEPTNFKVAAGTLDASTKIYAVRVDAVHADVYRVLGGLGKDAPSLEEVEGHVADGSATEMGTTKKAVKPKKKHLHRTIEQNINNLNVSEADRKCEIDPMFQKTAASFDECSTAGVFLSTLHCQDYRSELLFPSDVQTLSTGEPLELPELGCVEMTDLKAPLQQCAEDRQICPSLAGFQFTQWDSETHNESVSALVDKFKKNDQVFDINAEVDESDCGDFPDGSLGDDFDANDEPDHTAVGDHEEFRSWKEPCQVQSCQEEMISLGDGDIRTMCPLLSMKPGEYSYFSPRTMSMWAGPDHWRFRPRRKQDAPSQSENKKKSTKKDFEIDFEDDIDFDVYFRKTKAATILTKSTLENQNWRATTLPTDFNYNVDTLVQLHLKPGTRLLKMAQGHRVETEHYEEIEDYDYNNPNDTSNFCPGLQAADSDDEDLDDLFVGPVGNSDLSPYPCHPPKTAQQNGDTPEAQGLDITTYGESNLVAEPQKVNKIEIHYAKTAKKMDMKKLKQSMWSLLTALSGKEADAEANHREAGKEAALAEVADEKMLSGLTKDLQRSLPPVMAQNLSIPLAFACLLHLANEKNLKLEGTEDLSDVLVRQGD
UniProt O60934, sequence (O60934 whole entry, looked up): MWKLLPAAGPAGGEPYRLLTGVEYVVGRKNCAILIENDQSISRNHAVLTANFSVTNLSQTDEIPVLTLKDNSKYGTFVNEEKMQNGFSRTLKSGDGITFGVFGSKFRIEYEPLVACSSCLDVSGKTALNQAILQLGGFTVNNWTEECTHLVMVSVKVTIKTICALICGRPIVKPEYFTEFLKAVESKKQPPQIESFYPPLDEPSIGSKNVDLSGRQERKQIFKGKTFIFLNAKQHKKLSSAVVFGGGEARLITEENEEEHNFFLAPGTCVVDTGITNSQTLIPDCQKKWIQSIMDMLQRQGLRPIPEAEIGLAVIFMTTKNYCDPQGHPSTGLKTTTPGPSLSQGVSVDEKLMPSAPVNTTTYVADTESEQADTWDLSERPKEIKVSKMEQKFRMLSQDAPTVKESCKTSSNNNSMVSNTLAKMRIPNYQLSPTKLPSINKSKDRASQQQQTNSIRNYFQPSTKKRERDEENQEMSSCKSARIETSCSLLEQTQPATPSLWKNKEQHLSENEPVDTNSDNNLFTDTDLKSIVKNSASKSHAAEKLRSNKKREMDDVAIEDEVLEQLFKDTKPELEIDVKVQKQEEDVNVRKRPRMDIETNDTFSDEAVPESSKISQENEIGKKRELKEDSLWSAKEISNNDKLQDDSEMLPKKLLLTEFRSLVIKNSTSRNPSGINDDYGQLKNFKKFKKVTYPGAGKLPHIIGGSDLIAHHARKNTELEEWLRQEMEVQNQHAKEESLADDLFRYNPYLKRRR
UniProt Q9BZQ8, sequence (Q9BZQ8 whole entry, looked up): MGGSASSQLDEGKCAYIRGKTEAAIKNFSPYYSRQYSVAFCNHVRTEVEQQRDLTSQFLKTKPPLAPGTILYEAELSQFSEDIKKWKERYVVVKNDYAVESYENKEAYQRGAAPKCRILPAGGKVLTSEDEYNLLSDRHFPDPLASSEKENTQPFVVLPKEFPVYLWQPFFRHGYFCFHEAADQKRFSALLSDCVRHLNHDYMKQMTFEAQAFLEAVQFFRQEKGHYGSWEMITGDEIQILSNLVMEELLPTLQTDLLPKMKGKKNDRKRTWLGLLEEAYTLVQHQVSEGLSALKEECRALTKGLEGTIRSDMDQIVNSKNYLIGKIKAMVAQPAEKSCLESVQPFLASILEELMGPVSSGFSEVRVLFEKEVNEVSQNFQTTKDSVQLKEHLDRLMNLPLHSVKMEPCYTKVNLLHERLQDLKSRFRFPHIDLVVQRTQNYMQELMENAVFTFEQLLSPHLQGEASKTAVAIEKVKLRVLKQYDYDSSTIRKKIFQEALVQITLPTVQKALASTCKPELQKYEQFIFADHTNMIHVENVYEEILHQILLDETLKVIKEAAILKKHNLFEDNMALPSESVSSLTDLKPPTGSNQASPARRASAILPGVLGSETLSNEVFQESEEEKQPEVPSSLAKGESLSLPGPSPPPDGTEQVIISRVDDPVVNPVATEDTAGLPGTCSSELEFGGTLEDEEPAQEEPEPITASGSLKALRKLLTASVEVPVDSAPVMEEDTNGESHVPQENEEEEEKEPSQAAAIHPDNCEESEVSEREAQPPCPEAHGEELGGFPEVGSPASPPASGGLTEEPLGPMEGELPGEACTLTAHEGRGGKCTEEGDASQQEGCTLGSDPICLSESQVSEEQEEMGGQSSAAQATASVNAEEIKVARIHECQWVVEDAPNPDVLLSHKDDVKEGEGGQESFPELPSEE
UniProt Q9NXX6, sequence (Q9NXX6 whole entry, looked up): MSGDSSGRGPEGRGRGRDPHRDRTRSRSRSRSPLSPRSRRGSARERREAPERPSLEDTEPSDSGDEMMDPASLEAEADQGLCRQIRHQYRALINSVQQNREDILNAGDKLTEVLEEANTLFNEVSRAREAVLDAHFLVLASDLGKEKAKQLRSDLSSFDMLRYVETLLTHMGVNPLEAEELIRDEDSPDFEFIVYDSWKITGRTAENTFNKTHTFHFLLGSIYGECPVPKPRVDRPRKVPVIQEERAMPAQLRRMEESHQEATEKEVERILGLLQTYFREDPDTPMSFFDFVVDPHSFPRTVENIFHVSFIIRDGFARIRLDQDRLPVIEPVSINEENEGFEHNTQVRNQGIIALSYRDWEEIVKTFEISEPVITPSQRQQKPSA
UniProt Q13153, sequence (Q13153 whole entry, looked up): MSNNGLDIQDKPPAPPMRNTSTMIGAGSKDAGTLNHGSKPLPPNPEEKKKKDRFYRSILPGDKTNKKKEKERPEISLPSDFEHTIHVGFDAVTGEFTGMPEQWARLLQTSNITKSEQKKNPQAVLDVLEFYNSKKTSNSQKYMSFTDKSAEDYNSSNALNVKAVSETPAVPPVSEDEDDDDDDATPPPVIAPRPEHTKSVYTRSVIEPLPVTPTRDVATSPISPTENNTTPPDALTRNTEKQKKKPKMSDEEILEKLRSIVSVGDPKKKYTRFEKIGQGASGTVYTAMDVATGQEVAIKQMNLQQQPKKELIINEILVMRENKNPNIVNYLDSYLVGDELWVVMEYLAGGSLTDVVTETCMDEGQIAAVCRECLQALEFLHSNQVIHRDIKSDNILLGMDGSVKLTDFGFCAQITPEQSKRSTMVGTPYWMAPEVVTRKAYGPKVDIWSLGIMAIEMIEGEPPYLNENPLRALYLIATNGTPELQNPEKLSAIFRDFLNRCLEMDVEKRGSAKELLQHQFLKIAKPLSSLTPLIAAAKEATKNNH
UniProt O43809, sequence (O43809 whole entry, looked up): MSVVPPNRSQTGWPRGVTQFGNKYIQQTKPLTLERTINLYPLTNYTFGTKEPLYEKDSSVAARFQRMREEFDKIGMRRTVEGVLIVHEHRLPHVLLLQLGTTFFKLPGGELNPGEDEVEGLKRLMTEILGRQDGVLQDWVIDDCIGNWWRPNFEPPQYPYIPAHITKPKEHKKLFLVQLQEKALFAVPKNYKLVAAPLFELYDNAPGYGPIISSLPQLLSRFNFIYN

Compound in this assay: CCCc1cc(C)[nH]c(=O)c1CNC(=O)c1cc(-c2ccnc(N3CCN(C)CC3)c2)cc2c1cnn2C(C)C
As to the kind of experiment: log2 fold change, soluble protein after heating vs DMSO (PISA); higher = thermal stabilisation; K562 cells, 10 uM, 30 min; active = over 0.2 and 3.5 SD of the protein, either way, in both replicates (recomputed). The method in brief:
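Quantification of soluble protein used TMTpro 16plex LC-MS/MS, with channel sums equalised. Samples were the supernatant after 21,000xg for 90 min of pooled aliquots from K562 cells (2×10^6 cells/mL) treated with 10 μM compound for 30 min, heated for 3 min over 48°C-58°C, and extracted in PBS with 0.5% NP-40 at 4°C. Values, from duplicates, describe thermal stability against control samples on a log2 fold-change scale.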
Take NUDT21 (UniProt O43809): the log2 fold change was -0.013.
To NUCKS1 (UniProt Q9H1E3) belongs -0.076; to NUDT1 (UniProt P36639), -0.026; to MRPS2 (UniProt Q9Y399), -0.084.
To NDUFA12 (UniProt Q9UI09) belongs -0.044; to OGFR (UniProt Q9NZT2), 0.01; to NIBAN1 (UniProt Q9BZQ8), 0.039.
For NSMCE4A (UniProt Q9NXX6), the log2 fold change was -0.016.
As to MUL1 (UniProt Q969V5), the log2 fold change is 0.11.
In the case of NDUFS7 (UniProt O75251) it was -0.039; in that of OTULIN (UniProt Q96BN8), -0.018.
As for MOV10 (UniProt Q9HCE1), the log2 fold change is 0.054.
To NCAPH (UniProt Q15003) belongs 0.067.
In the case of NOP56 (UniProt O00567) it was 0.003; in that of OTUD4 (UniProt Q01804), -0.03.
In the case of NA, A0A096LPI6, the log2 fold change is -0.033.
On to MSH6 (UniProt P52701), for which the log2 fold change is 0.03.
Turning to NCAPD2 (UniProt Q15021), the log2 fold change is 0.101.
In the case of NCOA7 (UniProt Q8NI08) it was 0.024; in that of NDUFA6 (UniProt P56556), -0.064; in that of NME7 (UniProt Q9Y5B8), -0.06.
To NFATC2IP (UniProt Q8NCF5) belongs 0.015; to MMS19 isoform 8 (UniProt Q96T76), 0.061.
In the case of NMT2 (UniProt O60551) it was 0.02.
For the target MRPS12 (UniProt O15235), the log2 fold change was -0.002.
Take MRPS31 (UniProt Q92665): the log2 fold change is -0.012.
Take NMD3 (UniProt Q96D46): the log2 fold change was -0.004.
On to NAP1L1 (UniProt P55209), for which the log2 fold change was 0.028.
Consider NACC1 (UniProt Q96RE7), for which the log2 fold change was 0.025.
As for NCK1 (UniProt P16333), the log2 fold change is 0.08.
On to OXR1 (UniProt Q8N573), for which the log2 fold change is -0.062.
To MIS12 (UniProt Q9H081) belongs 0.023; to NDUFS8 (UniProt O00217), -0.092; to PAK1 isoform 2 (UniProt Q13153), -0.075.
In the case of NFATC3 (UniProt Q12968) it was 0.116; in that of NOP2 isoform 4 (UniProt P46087), 0.172.
In the case of NUP98 (UniProt P52948) it was 0.036; in that of OXSM (UniProt Q9NWU1), -0.03.
On to NBN (UniProt O60934), for which the log2 fold change is 0.04.
